Laboratory results: the supplement of paper PMC11732987, “Enantioselective OTUD7B fragment discovery through chemoproteomics screening and high-throughput optimisation” (Communications Chemistry, 2025)

What was measured:
Assay in all cases: log2 ratio of Biotin-Ahx-Ub-VS probe labelling (fragment/DMSO); higher = less target engagement (more negative = stronger competition), active = hit call of the paper (q ≤ 0.05, log2 ratio ≤ -1)
Settings in all cases: compound concentration: 200 uM; treatment time: 3 h
USP42 = biological target: T1, USP42 (UniProt Q9H9J4)
T1 sequence (whole entry): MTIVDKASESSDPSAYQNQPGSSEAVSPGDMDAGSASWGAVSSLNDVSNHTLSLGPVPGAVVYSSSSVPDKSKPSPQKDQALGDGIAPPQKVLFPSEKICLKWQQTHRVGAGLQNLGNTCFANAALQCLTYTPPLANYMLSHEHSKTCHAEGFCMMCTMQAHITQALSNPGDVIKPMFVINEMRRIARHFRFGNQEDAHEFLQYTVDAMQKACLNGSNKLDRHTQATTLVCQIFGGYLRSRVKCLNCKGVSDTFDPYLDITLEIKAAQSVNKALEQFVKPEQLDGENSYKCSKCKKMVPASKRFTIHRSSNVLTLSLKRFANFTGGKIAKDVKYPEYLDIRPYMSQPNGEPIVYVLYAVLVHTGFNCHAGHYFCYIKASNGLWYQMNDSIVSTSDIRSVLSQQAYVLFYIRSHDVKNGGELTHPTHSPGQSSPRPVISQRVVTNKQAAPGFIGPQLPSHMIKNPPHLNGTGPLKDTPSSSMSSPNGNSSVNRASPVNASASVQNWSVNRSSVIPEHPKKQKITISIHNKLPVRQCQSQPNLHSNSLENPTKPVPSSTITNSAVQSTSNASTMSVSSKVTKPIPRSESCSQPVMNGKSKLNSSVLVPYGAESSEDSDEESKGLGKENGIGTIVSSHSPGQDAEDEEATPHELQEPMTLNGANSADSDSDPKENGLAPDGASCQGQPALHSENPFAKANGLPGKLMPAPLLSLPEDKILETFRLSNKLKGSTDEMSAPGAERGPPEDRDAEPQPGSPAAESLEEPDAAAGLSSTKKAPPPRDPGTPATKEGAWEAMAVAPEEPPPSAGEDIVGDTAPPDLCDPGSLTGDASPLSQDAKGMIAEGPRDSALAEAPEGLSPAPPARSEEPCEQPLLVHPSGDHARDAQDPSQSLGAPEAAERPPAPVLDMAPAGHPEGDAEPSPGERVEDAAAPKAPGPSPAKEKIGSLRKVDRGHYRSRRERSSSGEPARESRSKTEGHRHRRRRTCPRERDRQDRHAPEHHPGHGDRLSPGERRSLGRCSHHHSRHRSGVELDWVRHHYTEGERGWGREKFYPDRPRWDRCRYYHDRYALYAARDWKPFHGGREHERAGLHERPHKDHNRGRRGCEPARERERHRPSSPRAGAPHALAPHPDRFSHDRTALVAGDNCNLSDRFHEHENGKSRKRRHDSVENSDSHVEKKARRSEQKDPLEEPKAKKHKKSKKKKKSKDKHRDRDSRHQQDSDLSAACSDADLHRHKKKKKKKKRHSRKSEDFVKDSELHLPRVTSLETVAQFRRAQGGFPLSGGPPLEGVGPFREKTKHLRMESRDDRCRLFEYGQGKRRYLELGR
Method in brief: (§1)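 HEK293T lysate (495 µg per sample, in Tris/CHAPS/IGEPAL buffer with protease inhibitors) was exposed in triplicate for 3 h to fragment at 200 µM or to vehicle, then to Biotin-Ahx-Ub-VS at 0.5 µM final for 1 h. Labelled DUBs were enriched on NeutrAvidin, digested with LysC and trypsin, and analysed by diaPASEF LC-MS/MS. Spectronaut label-free quantities were normalised to the global median, and values are average log2 ratios of fragment over vehicle from an unpaired t-test. Only proteins with ≥2 unique peptides were used.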

USP46 = USP46 (UniProt P62068)
Method in brief: as §1

USP47 = biological target: T2, USP47 (UniProt Q96K76)
T2 sequence (whole entry): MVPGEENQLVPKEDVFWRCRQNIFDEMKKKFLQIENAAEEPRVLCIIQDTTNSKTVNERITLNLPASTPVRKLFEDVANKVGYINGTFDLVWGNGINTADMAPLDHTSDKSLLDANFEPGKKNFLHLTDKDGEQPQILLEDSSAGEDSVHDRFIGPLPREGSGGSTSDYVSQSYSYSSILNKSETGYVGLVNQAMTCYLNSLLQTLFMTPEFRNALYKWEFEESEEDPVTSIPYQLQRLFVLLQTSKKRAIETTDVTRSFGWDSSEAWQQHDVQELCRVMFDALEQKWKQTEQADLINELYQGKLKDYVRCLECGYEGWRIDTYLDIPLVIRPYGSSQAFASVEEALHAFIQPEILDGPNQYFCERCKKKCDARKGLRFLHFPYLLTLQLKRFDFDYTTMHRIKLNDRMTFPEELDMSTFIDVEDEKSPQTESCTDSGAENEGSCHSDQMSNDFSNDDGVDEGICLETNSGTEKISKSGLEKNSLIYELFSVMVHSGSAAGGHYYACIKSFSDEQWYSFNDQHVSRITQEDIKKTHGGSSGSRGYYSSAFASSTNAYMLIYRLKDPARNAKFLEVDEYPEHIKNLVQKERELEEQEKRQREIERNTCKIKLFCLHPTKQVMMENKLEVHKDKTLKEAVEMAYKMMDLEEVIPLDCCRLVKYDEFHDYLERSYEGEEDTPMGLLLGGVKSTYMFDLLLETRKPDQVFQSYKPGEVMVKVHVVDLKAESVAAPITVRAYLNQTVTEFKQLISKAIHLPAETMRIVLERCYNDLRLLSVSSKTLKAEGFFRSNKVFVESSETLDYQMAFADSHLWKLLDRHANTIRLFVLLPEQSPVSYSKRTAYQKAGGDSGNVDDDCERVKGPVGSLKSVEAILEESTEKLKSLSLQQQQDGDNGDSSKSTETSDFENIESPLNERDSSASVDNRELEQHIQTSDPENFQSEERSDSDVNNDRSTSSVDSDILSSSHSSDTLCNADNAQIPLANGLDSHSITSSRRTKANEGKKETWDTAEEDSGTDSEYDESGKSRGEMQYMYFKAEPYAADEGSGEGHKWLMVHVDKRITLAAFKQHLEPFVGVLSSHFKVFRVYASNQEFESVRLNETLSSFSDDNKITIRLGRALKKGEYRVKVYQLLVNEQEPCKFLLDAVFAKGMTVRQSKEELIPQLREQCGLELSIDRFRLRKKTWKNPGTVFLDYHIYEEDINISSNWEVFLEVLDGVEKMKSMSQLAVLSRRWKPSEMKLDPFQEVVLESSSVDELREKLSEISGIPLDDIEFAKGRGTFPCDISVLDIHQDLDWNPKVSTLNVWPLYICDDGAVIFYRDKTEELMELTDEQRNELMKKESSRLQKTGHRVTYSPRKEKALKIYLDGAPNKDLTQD
Method in brief: as §1

USP48 = biological target: T3, USP48 (UniProt Q86UV5)
T3 sequence (whole entry): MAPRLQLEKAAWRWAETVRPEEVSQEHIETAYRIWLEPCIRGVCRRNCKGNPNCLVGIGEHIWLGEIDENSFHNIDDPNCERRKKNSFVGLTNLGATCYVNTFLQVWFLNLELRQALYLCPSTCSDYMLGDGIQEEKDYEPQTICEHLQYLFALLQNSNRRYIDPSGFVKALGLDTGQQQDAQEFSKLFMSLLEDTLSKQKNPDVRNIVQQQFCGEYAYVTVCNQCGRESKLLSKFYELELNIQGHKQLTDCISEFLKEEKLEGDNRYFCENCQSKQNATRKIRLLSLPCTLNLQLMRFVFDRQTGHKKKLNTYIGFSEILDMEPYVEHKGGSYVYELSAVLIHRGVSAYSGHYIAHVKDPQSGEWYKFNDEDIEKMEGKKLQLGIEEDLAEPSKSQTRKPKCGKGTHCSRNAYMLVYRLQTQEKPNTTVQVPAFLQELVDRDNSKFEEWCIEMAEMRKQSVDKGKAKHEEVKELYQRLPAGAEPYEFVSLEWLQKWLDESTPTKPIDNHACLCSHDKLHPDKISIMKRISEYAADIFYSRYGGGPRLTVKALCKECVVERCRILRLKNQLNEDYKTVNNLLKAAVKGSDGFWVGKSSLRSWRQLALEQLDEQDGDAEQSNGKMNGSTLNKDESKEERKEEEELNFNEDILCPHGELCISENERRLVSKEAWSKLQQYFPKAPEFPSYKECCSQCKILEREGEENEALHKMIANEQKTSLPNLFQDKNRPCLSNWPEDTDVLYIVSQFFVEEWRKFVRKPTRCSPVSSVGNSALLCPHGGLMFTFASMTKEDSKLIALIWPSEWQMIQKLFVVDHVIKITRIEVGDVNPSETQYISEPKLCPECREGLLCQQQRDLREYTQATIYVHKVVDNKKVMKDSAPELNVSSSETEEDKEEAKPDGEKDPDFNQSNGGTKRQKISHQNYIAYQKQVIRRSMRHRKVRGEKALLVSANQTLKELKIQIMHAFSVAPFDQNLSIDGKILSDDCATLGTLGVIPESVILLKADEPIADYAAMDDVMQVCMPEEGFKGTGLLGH
Method in brief: as §1

USP5 = biological target: T4, USP5 (UniProt P45974)
T4 sequence (whole entry): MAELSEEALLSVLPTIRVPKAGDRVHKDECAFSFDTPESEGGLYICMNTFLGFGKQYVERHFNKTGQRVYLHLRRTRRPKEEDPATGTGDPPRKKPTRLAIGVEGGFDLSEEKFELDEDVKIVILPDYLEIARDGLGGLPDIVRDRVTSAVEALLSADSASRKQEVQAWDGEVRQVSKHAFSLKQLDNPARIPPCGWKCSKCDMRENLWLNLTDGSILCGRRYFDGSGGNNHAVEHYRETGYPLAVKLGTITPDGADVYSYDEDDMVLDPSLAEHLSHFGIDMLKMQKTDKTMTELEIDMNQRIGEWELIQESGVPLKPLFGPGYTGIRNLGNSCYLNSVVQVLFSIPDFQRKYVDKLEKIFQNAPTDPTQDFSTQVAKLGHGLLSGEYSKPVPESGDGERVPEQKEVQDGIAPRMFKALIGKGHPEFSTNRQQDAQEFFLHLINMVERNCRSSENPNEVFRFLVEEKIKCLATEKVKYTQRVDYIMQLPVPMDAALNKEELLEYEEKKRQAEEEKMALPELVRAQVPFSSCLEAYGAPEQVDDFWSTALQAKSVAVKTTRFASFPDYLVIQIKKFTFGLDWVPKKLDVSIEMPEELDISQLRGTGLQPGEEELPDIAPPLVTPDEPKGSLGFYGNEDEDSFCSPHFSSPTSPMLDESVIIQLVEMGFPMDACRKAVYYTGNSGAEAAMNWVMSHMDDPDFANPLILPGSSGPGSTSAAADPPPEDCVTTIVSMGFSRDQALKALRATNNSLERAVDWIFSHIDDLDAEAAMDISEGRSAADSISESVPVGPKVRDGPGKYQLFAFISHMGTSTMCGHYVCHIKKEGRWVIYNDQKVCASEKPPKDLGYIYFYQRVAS
Method in brief: as §1

USP54 = USP54 (UniProt Q70EL1)
Method in brief: as §1

USP7 = USP7 (UniProt Q93009)
Method in brief: as §1

USP8 = biological target: T5, USP8 (UniProt P40818)
T5 sequence (whole entry): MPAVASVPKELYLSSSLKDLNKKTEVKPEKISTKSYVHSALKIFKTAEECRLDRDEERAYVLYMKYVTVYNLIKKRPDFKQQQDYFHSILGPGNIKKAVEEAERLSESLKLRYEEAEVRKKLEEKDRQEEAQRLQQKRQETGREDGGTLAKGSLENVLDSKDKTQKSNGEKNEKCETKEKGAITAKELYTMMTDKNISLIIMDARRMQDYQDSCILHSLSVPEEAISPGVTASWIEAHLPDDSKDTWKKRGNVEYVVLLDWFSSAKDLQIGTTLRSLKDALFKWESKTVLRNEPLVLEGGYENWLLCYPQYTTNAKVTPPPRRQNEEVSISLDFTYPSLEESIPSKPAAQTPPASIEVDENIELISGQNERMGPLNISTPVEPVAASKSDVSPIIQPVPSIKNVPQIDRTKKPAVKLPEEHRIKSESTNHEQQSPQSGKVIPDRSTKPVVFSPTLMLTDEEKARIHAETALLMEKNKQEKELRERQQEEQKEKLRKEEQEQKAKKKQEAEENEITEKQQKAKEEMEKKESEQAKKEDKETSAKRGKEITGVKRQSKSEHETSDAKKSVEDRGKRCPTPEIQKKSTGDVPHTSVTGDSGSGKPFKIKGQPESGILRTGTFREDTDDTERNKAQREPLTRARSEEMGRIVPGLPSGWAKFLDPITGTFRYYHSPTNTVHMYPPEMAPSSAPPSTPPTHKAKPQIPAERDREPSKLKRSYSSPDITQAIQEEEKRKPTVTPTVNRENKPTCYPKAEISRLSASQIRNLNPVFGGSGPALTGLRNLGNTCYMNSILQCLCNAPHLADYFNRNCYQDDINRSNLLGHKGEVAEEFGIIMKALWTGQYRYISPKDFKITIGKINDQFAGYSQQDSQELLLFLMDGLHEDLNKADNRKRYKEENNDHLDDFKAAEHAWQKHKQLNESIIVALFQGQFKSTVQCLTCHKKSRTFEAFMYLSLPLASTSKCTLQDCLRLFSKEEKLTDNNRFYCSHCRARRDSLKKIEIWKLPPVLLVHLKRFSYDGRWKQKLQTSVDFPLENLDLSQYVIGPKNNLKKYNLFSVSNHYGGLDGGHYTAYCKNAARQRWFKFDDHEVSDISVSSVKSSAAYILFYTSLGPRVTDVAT
Method in brief: as §1

Measured: log2 ratio of Biotin-Ahx-Ub-VS probe labelling

Chain of USP54 (Q70EL1 whole entry): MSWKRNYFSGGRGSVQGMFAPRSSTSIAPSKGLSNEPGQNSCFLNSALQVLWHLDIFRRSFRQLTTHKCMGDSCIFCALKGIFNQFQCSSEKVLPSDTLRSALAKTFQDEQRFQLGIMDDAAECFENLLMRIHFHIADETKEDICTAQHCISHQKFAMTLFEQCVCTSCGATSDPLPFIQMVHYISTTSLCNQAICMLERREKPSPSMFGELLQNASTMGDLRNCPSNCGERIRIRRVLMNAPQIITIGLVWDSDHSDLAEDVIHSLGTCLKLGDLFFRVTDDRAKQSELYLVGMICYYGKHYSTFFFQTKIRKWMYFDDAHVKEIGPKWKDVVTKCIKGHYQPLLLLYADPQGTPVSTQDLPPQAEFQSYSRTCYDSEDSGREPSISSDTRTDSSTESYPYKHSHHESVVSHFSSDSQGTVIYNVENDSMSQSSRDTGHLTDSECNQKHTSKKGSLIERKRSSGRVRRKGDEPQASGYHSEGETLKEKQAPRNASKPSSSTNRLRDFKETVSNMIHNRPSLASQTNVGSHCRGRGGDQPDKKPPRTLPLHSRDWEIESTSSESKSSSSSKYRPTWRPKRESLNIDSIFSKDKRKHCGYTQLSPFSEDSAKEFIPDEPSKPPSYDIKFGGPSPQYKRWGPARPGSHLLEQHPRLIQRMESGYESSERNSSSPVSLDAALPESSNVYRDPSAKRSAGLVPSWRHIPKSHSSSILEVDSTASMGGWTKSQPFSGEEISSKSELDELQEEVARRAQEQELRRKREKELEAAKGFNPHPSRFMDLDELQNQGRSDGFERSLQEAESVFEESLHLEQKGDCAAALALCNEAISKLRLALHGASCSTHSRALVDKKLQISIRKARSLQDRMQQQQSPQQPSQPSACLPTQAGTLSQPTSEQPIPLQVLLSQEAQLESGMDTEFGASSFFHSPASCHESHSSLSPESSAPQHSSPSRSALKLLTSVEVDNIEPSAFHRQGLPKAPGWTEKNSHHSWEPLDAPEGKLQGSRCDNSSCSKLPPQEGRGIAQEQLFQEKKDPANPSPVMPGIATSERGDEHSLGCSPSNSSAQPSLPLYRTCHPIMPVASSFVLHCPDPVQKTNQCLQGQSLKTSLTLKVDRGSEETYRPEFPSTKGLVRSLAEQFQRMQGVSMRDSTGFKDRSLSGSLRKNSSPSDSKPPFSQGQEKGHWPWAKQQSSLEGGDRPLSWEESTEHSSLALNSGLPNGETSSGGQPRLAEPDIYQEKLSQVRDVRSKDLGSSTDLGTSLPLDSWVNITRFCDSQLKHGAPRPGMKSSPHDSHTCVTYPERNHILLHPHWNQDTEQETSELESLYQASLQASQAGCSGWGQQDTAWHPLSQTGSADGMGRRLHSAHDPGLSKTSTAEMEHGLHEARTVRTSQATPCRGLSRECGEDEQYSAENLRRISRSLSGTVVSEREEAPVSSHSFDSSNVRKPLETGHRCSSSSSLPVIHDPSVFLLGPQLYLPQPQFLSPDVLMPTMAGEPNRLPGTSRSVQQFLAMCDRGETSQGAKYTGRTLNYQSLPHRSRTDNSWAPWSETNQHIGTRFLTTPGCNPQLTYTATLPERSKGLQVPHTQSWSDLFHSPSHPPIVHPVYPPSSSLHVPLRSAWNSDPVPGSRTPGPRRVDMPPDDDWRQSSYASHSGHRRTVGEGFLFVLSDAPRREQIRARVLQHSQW
Chain of USP46 (P62068 whole entry): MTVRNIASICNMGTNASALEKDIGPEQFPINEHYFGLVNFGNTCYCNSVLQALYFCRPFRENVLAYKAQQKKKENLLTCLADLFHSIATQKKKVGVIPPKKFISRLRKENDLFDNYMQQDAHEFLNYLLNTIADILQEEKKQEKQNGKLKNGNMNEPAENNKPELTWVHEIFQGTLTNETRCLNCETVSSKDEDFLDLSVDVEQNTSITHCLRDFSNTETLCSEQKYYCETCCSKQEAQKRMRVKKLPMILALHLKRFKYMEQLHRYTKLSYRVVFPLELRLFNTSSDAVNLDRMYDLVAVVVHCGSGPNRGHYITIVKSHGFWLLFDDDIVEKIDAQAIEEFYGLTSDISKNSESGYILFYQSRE
Chain of USP7 (Q93009 whole entry, looked up): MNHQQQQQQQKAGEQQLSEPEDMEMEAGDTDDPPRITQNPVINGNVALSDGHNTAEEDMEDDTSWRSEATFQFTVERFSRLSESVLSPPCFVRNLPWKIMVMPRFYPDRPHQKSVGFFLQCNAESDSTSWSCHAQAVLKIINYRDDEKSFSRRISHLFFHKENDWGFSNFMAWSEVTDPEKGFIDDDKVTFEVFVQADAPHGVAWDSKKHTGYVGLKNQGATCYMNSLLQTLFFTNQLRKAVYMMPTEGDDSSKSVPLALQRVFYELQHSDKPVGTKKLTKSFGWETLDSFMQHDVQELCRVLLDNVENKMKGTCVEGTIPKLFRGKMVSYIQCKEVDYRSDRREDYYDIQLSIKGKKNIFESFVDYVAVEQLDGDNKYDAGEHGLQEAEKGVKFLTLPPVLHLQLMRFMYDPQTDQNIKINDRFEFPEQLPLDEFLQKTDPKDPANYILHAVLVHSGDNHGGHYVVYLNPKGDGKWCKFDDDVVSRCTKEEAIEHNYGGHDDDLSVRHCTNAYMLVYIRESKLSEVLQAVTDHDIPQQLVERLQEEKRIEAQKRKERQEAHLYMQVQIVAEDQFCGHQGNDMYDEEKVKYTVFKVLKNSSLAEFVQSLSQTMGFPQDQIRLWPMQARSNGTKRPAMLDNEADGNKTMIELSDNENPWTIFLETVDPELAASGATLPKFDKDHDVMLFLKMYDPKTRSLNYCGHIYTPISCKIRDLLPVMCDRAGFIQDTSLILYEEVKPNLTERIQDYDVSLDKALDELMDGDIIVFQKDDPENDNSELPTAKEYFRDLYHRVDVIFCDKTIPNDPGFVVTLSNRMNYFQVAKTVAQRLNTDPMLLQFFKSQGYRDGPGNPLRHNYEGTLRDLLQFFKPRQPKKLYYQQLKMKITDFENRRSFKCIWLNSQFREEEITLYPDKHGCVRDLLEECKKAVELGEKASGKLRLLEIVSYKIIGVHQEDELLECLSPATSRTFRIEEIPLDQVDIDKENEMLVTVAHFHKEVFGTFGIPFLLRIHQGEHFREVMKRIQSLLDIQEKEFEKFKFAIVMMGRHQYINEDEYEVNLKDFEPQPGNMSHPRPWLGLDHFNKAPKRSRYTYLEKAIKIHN

COc1ccc(Cl)cc1NC(=O)CCl
inactive: USP42 0.21 | USP46 -0.265 | USP47 -0.266 | USP48 -0.394 | USP5 -0.409 | USP54 0.0369 | USP7 -0.593 | USP8 -0.171
